Measurements published in PubChem BioAssay AID1012 (Sanford-Burnham Center for Chemical Genomics, 2008).
In all, about 200,000 compounds went through this assay and about 520 (0.26%) were called active.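 The calls were made as follows: active = tissue-nonspecific alkaline phosphatase inhibition above about 50% at 20 µM in the single-dose screen (limit read from the data); inactive = the rest.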 What follows is part of a selection rich in actives, with near analogues and random picks from the rest.

Target: Alkaline phosphatase, tissue-nonspecific isozyme (Homo sapiens) (UniProt P05186)
Sequence (P05186 whole entry, looked up): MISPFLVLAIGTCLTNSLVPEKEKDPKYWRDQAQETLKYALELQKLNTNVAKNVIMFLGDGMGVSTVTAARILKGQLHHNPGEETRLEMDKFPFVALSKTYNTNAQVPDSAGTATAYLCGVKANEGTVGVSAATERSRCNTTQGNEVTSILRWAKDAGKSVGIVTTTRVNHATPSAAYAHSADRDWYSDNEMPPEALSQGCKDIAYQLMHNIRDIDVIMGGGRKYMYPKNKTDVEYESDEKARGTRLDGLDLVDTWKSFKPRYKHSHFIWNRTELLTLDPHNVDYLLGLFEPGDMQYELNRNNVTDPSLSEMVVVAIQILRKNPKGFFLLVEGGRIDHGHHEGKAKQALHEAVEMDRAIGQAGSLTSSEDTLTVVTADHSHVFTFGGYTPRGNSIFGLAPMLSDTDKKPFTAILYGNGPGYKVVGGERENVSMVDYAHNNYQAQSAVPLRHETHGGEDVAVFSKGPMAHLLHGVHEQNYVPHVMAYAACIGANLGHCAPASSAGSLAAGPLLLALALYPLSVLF
Assay: human TNAP enzyme inhibitors, primary screen, biochemical, luminescent, no phosphate acceptor, uHTS (AID 1012);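 also: 0% = DMSO negative control and 100% = EDTA positive control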
Settings: purified TNAP, CDP-star luminescence, 30 min; at 20 µM; hits give high values

| SMILES | inhibition |
| --- | --- |
| CCC(=NCc1ccco1)c1c(O)n(Cc2ccccc2)c(=O)[nH]c1=O | -5.5% (inactive) |
| O=C(NCC(c1cccnc1)N1CCN(c2ccccc2)CC1)Oc1ccccc1 (stereo not given) | -8.6% (inactive) |
| CN(C)CCCN=Cc1c(O)n(Cc2ccco2)c(=O)[nH]c1=O | -20.3% (inactive) |
| O=C(OCCN1CCOCC1)C1(c2ccccc2)CCCC1 | -3% (inactive) |
| O=C(N/N=C/c1c(O)n(Cc2ccccc2)c(=O)[nH]c1=O)c1ccccc1 | 94.3% (active) |
